Columns and labels:
PEG-3 [1] = target: PEG-3 (UniProt Q6IN02); experiment: inhibition of PEG-3 promoter-driven reporter – cell-based, HeLa, luciferase, CREF/GAPDH counter-screen panel, dose response (AID 624167); conditions: CREF/GAPDH counter-screens; HeLa PEG-Prom luciferase reporter, overnight, run 1, dose range 1, at 100 µM (top of the series) unless noted
PEG-3 [2] = target: PEG-3 (UniProt Q6IN02); experiment: as above; conditions: CREF/GAPDH counter-screens; HeLa PEG-Prom luciferase reporter, overnight, run 2, dose range 1, at 100 µM (top of the series) unless noted
Rat fibroblasts (CREF) [3] = experiment: as above; conditions: CREF/GAPDH counter-screens; run 1, dose range 1, at 100 µM (top of the series)
Rat fibroblasts (CREF) [4] = experiment: as above; conditions: CREF/GAPDH counter-screens; run 2, dose range 1, at 100 µM (top of the series)
[5] = target: Tumor necrosis factor receptor superfamily member 10B (Homo sapiens) (UniProt O14763); experiment: viability loss of caspase-8 NB7 cells with TRAIL – with/without TRAIL, luminescence panel, confirmation (AID 651596); conditions: NB7 neuroblastoma + caspase-8, TRAIL sensitization, NB7 Caspase-8, with TRAIL, mean of runs, at 10 µM, stronger effect = higher value
Sequence of Tumor necrosis factor receptor superfamily member 10B (Homo sapiens) (O14763 whole entry, looked up): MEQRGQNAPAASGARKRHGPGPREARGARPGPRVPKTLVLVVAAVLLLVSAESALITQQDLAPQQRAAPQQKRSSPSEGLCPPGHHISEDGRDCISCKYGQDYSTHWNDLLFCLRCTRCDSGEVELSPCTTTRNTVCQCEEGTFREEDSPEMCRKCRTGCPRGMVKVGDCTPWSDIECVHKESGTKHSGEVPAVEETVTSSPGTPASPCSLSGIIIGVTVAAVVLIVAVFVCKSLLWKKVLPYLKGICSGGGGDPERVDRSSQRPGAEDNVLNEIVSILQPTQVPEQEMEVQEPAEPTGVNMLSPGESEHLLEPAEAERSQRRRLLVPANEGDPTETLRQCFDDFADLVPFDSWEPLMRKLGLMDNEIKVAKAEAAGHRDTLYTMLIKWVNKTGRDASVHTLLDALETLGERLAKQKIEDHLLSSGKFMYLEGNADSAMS

[6] = as above; conditions: NB7 neuroblastoma + caspase-8, without TRAIL, NB7 Caspase-8, without TRAIL, mean of runs, at 10 µM
[7] = NFkB reporter suppression in cystic fibrosis bronchial cells – cell-based, uHTS hits, panel, cytotoxicity readout, dose response (AID 624344); conditions: CF bronchial epithelial cells, PAF-induced NFkB reporter inhibition, with PAF, run 1; at 79 µM (top of the series) unless noted
[8] = as above; conditions: CF bronchial epithelial cells, PAF-induced NFkB reporter inhibition, with PAF, run 2; at 79 µM (top of the series) unless noted

Sequence of PEG-3 (Q6IN02 whole entry, looked up): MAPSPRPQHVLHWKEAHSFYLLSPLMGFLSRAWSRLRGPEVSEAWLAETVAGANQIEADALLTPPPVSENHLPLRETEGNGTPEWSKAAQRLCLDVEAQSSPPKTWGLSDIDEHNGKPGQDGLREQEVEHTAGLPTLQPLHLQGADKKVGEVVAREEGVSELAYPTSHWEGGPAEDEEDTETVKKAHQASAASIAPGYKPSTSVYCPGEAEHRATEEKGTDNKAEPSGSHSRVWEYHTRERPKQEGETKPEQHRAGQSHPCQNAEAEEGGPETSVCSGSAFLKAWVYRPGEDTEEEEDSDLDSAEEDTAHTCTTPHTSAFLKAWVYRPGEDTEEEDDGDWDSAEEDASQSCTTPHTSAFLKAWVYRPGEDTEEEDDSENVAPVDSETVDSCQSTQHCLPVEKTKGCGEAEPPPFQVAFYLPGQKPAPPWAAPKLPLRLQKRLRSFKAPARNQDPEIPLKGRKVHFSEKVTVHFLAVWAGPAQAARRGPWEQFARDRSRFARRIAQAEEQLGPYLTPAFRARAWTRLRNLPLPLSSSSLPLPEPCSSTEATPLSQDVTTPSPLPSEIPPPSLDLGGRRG

SMILES	inhibition (PEG-3 [1])	inhibition (PEG-3 [2]) [%]	inhibition (Rat fibroblasts (CREF) [3]) [%]	inhibition (Rat fibroblasts (CREF) [4]) [%]	activity [5] [%]	activity [6] [%]	inhibition [7] [%]	inhibition [8] [%]
CCc1ccn2cc(-c3ccc4c(c3)OCO4)nc2c1	96%	89.2	-17.6	97.5	–	–	–	–
Cc1csc(NC(=O)c2cn3ccccc3n2)n1	99%	99.7	99.8	99.8	89.6	89.8	–	–
c1cc2c(cc1C1=NNC(=NC3CC3)SC1)OCCO2	98.9%	99	99.2	91.3	93.3	90.9	–	–
O=C(N/N=C/c1cccs1)c1n[nH]c2c1CCCC2	99.5%	94.8	96.4	96.8	81	84.2	–	–
NC(Cc1ccc(F)cc1)c1csc(Nc2cc(Oc3ccccc3)ncn2)n1 (stereo not given)	102%	101	95.3	94.1	–	–	–	–
CCCN1C=CC(=C2C(=O)c3ccccc3C2=O)C=C1	102%	98.2	100	100	–	–	–	–
CCOC(=O)Cc1csc(NC(=S)NC(=O)c2ccc(Cl)cc2)n1	77.7%	73.4	88	86.8	65.1	63.8	–	–
CS(=O)(=O)Nc1cccc(NC(=O)C2Cc3c(-c4cccc(F)c4)ccnc3O2)c1 (stereo not given)	77.9% [run 1, dose range 1, at 50 µM]	85.4	17.8	29	75.5	73.2	–	–
O=C(N/N=C/c1c(O)ccc2ccccc12)c1ccc(CO)nc1	51.6%	60.4	54	47.6	–	–	–	–
CCCC(=O)NC(c1ccc(Cl)cc1)c1ccc2cccnc2c1O (stereo not given)	99.9%	98.7	12.3	28.1	–	–	–	–
CC(=O)Nc1ccc(NC(=O)c2nc(S(=O)(=O)Cc3cccc(C)c3)ncc2Cl)cc1	102%	97.4	100	100	56.4	99.4	76.1	85.4
COc1cc(SC)ccc1C(=O)Nc1nc2ccccc2[nH]1	99.2%	101	96.9	97.9	99	99	–	–
COc1ccc(-c2cc3nc(C)n(N)c(=O)c3s2)cc1	99.2%	102	99	98.9	–	–	–	–
CC(=O)n1cc(N(C(=O)CCl)c2ccc(C)cc2)c2ccccc21	102%	99	99.7	95.3	99.6	99.7	–	–
CC1CCCN(c2ncnc3c2cnn3-c2ccc(Cl)cc2)C1 (stereo not given)	98.9%	98	94	96.6	–	–	–	–
O=C(CCl)Nc1ccccc1Sc1ccc(Cl)cc1	102%	98.7	99.4	100	99.2	99.5	–	–
CC1CCN(c2ccc(-c3cccc(NC(=O)C(F)(F)F)c3)nn2)CC1	93.8%	94.5	99.2	99.5	97.5	97.7	–	–
O=C(CN1C(=O)c2ccccc2S1(=O)=O)c1ccc2c(c1)OCCCO2	98.1%	98.8	99.7	99.4	95.4	94.1	–	–
CCC(c1ccc(O)c(O)c1)C(CC)c1ccc(O)c(O)c1 (stereo not given)	102%	101	100	97.1	–	–	–	–
Cc1ccc(/C=C2\SC(=S)N(CCCC(=O)Nc3ccccn3)C2=O)cc1	88%	94.2	-11.8	-1.96	–	–	–	–
O=C(Cn1ncc(Cl)c(Cl)c1=O)N1CCc2ccccc21	99.5%	98.6	96.2	95.5	99.5	99.6	–	–

Source: PubChem BioAssay
